We go through eight compounds from PubChem BioAssay (NCI).

Experiment in all cases: NCI-60 one-dose screen, 48 h (100 = growth as untreated, 0 = no growth, -100 = all killed)
Common to all, as to conditions: 10 µM unless noted

Assay [1] relates to NCI-H23 lung.
Assay [2] has as its system NCI-H226 lung.
Assay [3] concerns NCI-H322M lung.
Assay [4] relates to HOP-62 NSCLC.
The subject of assay [5] is NCI-H460 lung.
In assay [6] the test system is HOP-92 NSCLC.
The test system of assay [7] is NCI-H522 lung.
In assay [8] the test system is A549/ATCC NSCLC.
For assay [9], the system named is 786-0 renal.
In assay [10] the test system is COLO 205 colon.
In assay [11] the test system is DU-145 prostate.
Assay [12] concerns K-562 leukemia.
Assay [13] concerns MALME-3M melanoma.
For assay [14], the system named is MDA-MB-231 breast.
Assay [15] relates to SF-268 CNS.
In assay [16] the test system is SF-295 CNS.
For assay [17], the system named is SF-539 CNS.
Assay [18] deals with UACC-257 melanoma.
The subject of assay [19] is M14 melanoma.

The structures appear in SMILES notation. This is part of a sample that, as a whole, favours compounds with a hit. Of some 83,000 tested, about 20% had one in any assay.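 The endpoint reported here, percent growth, reads 100 for growth as untreated, 0 for no net growth and -100 for all cells dead.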 A number with no mark means an inactive call. Active and inactive are the calls of the source. Rule for the calls: active = growth percent below 10; inactive = the rest.

For `CC(C)Sc1nc(NN)c(C#N)c(-c2ccccc2)n1`, the growth in assay [1] was 100%; in assay [2], 100%; in [3], 91.1%; in assay [4], 102%; in assay [5], 98.6%; in assay [6], 83.5%. For the same compound, the growth is 94.7% in [7]; 102% in [8]; 97.8% in assay [9]; 114% in assay [10]; 108% in [11]; 101% in assay [12]. In addition, the growth in assay [13] is 95.7%; in [14] it was 99.3%; in [15], 100%; in assay [16], 98.7%; in assay [17], 89.9%; in assay [18], 102%. Besides, the growth in assay [19] was 108%.
As to `CN1CCN(c2cc(F)c(NC3=C(Cl)C(=O)c4ncccc4C3=O)c(F)c2)CC1`, the growth in assay [1] was -61.2% (active); in assay [2], 85.3%; in [3], 102%; in [4], 83.3%; in assay [5], 9.91% (active); in [6], -79.9% (active). The growth in [7] was -59.7% (active); in assay [8] it was 74.6%; in [9], -72% (active); in assay [10] it was 34%; in assay [11], -67.6% (active); in assay [12] it was -0.834% (active). Moreover, the growth in [13] is -96.1% (active); in assay [14] it was -32% (active); in assay [15], 48.7%; in assay [16] it was 78.8%; in assay [17] it was -25.1% (active); in assay [18], -62.2% (active). Further, the growth in assay [19] was -40.5% (active).
For the compound `COc1ccc(/C=N/NC(=O)c2cccc3cc[nH]c23)cc1O`, the growth is 55.7% in assay [1]; 90.4% in [2]; 49.8% in assay [3]; 36.3% in assay [4]; 7.44% (active) in assay [5]; 57.2% in assay [6]. Further, the growth in assay [7] is 54.8%; in assay [8], 50.5%; in assay [9], 30.9%; in [10], 55.7%; in assay [11], 28.3%; in assay [12], 27.8%. In addition, the growth in assay [13] is 43%; in [14], 55.2%; in [15] it was 53%; in assay [16], -20.3% (active); in [17], -18.8% (active); in [18], 47.3%. The growth in assay [19] was 0.307% (active).
Regarding `COc1cc(-c2nc3sccn3c2-c2ccnc(NCCNS(=O)(=O)c3ccc(F)cc3)n2)ccc1F`, the growth is 13% in [1]; 3.23% (active) in assay [2]; 29.7% in [3]; 32.3% in assay [4]; 13.6% in assay [5]; 18.8% in assay [6]. The growth is -6.6% (active) in assay [7]; 5.95% (active) in assay [8]; 30.9% in assay [9]; 5.45% (active) in assay [10]; 19.6% in [11]; 5.81% (active) in [12]. Also, the growth in assay [13] is -34.2% (active); in assay [14], 22.3%; in assay [15], 19%; in assay [16], 4.27% (active); in assay [17], 31.2%; in [18], -12.7% (active). The growth in [19] is 9.49% (active).
`CC1CCN(C(=O)OCc2nc3nc(Cl)nc(N4CCOCC4)c3[nH]2)CC1`: the growth in assay [1] was 8.48% (active); in [2], -73.7% (active); in assay [3], 68%; in [4] it was 46.4%; in [5] it was 10.5%; in assay [6], -48.8% (active). Also, the growth was -67.8% (active) in [7]; 6.08% (active) in [8]; -79.8% (active) in assay [9]; -86.6% (active) in assay [10]; -76.7% (active) in assay [11]; -16.7% (active) in [12]. Besides, the growth in assay [13] is -78.9% (active); in assay [14], -60.1% (active); in [15] it was -81.6% (active); in [16] it was 88.3%; in [17], -47.1% (active); in assay [18], -89.7% (active). In [19], the growth is -50.9% (active).
Regarding `O=C(CN1CCOCC1)Nc1ccc2ncnc(Nc3ccc(Oc4cccc(C(F)(F)F)c4)c(Cl)c3)c2c1`, the growth in assay [1] was 68.8%; in [2], 75%; in assay [3], 16.6%; in assay [4], 73.9%; in assay [5], 64.1%; in assay [6], 53%. For the same compound, the growth in assay [7] is 26%; in assay [8] it was 51.2%; in assay [9], 65.3%; in assay [10], 76.9%; in [11], 40.8%; in [12], 35%. Also, the growth in assay [13] was 73.4%; in assay [14] it was 60.1%; in assay [15] it was 59.6%; in [16] it was 63.5%; in assay [17], 78.8%; in assay [18] it was 83.3%. Further, the growth in assay [19] is 64%.
As for `Fc1ccc(C2CC(c3cccc(Nc4ccncc4)c3)=NN2c2ccccc2)cc1` (configuration not stated), the growth in assay [1] is 86.3%; in assay [2] it was 95.5%; in assay [3] it was 70.6%; in [4] it was 49.5%; in assay [5], -41.9% (active); in [6] it was 37.1%. The growth in assay [7] is 75.8%; in assay [8], 43.1%; in assay [9], 81.7%; in assay [10], -64.8% (active); in [11] it was 44.1%; in assay [12], 0.671% (active). Also, the growth in [13] was -5.72% (active); in [14] it was 64.3%; in assay [15], 73.1%; in assay [16] it was 73.4%; in assay [17], 69.7%; in assay [18], 37.8%. Also, the growth in assay [19] was 98.8%.
Take `COc1ccccc1N1CCN(C(=O)c2ccc3nc(NC(=O)c4ccc(NCCc5ccccc5)c([N+](=O)[O-])c4)sc3c2)CC1`: the growth in assay [1] is 81.9%; in assay [2] it was 87.4%; in [3] it was 91.5%; in assay [4] it was 82.9%; in assay [5], 86.5%; in [6], 81.9%. The growth in [7] is 80.4%; in assay [8], 91.3%; in assay [9] it was 110%; in assay [10], 100%; in assay [11], 68.7%; in assay [12], 86%. In addition, the growth in assay [13] was 45.6%; in assay [14] it was 75.7%; in assay [15] it was 67.6%; in assay [16], 102%; in assay [17] it was 99.7%; in assay [18], 72.7%. In addition, the growth in assay [19] was 64.4%.
